Consider 37 molecules from PubChem BioAssay AID504848 (National Center for Advancing Translational Sciences (NCATS), 2011).

Several values for one entry are separate records, joined by “and”; a condition that tells them apart may be missing. Identical values can stand only once. About 1,400 (61%) of roughly 2,300 compounds were called active. Roughly 29% stayed inconclusive and do not appear here. Calls follow the shape of the dose curve; as a rule, active = well fitted inhibition curve with a large enough effect; inconclusive = small, poorly fitted or top-dose-only effect, or effect the other way; inactive = no such curve, though single readings can be large or run the other way. The set was probably picked from earlier hits. The list shows a part of the results.
Potency is read from the fitted curve at half-maximal effect.

This assay is described as follows: Confirmation screen for delayed death inhibitors of the malarial parasite plastid, 96 hour incubation. Also: nearly all actives have a fitted effect of over 60% in size. Particulars: P. falciparum luciferase growth in erythrocytes; series mostly up to 28.7 µM. In outline: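 Two-generation (96 h, 37 C) exposure of P. falciparum carrying an integrated firefly luciferase reporter in erythrocytes, 0.1% parasitemia and 2% hematocrit final, Albumax-supplemented RPMI. Luminescence decrease measures growth inhibition.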
For the molecule `C/C1=C\[C@@H](C)C/C=C/[C@H]2[C@@H]3O[C@]3(C)[C@@H](C)[C@H]3[C@H](Cc4c[nH]c5ccccc45)NC(=O)[C@]32C(=O)/C=C/C(=O)[C@@H]1O`, the Potency is 0.891 µM (active).
Turning to `Cc1ccc(-c2nc(NC(=O)c3ccc(S(=O)(=O)N(CCC#N)CCC#N)cc3)sc2-c2ccccc2)cc1`, the Potency was 11.2 µM (active).
With `O=C1NC(=O)N(c2ccccc2)C(=O)/C1=C/C=C/c1ccco1`, the Potency result is “inactive”.
The value for `CC(C)CCOP(N)(=O)Oc1ccccc1` (configuration not stated) was 3.98 µM (active); that for `CCCNS(=O)(=O)c1ccc(OCC(=O)N2CCN(Cc3ccc4c(c3)OCO4)CC2)c(C)c1` was 11.2 µM (active).
As for `CC[C@H]1CN2CCc3cc(OC)c(OC)cc3C2C[C@@H]1C[C@H]1NCCc2cc(OC)c(OC)cc21` (some centres not stated), the Potency was 0.0501 µM (active).
The value for `C[C@H]1C[C@@H](C)C(=O)[C@@H]([C@H](O)CC2CC(=O)NC(=O)C2)C1` was 0.0316 µM (active); that for `C[C@@H]1C[C@@H]([C@H](O)CC2CC(=O)NC(=O)C2)C(=O)[C@@H](C)C1` was 0.794 µM (active).
The value for `CN(C)c1ccc(C(=O)N/N=C/C23CC[C@@H](O)CC2(O)CC[C@@H]2[C@@H]3CCC3(C)C(C4=CC(=O)OC4)CCC23O)cc1` (some centres not stated) was 12.6 µM (active).
For the molecule `COc1ccc(Cn2c(N)c(C(=O)NCc3ccco3)c3nc4ccccc4nc32)cc1`, the Potency is 3.98 µM (active).
Regarding `CC12CC[C@H]3[C@@H](CCC4(O)C[C@H](O)CCC34/C=N/NC(=O)c3ccccc3F)C1(O)CCC2C1=CC(=O)OC1` (some centres not stated), the Potency entry is “inactive”.
As to `CCC(C(=O)N1CCC2(CC1)OCCO2)n1c2ccccc2c2nc(=O)cc(C)n21` (configuration not stated), the Potency was 11.2 µM (active).
Take `CCN(CC)Cc1cc(Nc2ccnc3cc(Cl)ccc23)ccc1O`: the Potency is 89.1 nM (active) and 22.4 nM (active).
`C[C@@H]1C[C@@H]2O[C@H]2/C=C\C=C\C(=O)Cc2c(Cl)c(O)cc(O)c2C(=O)O1`: the Potency is 7.08 µM (active).
Consider `O=[N+]([O-])c1cccc2c([As](=O)(O)O)cccc12`, for which the Potency is 1.12 µM (active).
On to `CN1C2CCC1/C(=C/c1ccccn1)C(=O)/C2=C\c1ccccn1`, for which the Potency is 0.158 µM (active).
Regarding `Cc1ccc(N2C(=O)NC(=O)/C(=C\C=C\c3ccco3)C2=O)cc1`, the Potency result is “inactive”.
As for `COc1ccc(-c2cc(-c3ccccc3)[n+](C)c(-c3ccccc3)c2)cc1`, the Potency is 2 µM (active).
For `C[C@@H]1O[C@@H](O[C@H]2C[C@@H](O)[C@]3(CO)[C@@H]4C(CC[C@]3(O)C2)[C@@]2(O)CC[C@H](C3COC(=O)C3)[C@@]2(C)C[C@H]4O)[C@H](O)[C@H](O)[C@H]1O` (some centres not stated), the Potency result is “inactive”.
Turning to `COC(=O)C1=C(c2ccccc2OCc2ccccc2)C[C@@H]2CC[C@H]1N2C(=O)NCCOc1ccc(OC)cc1`, the Potency is 12.6 µM (active).
Take `COC(=O)c1nc(-c2ccc3c(n2)C(=O)C(N)=C(OC)C3=O)c(N)c(-c2ccc(OC)c(OC)c2O)c1C`: the Potency is 0.251 µM (active).
In the case of `CCOc1cc2c(cc1OCC)-n1cccc1C(c1ccccc1F)NC2` (configuration not stated), the Potency was 5.01 µM (active).
As to `C[C@@H]1CC[C@H]2[C@@H](C)C(=O)O[C@@H]3O[C@@]4(C)CC[C@@H]1[C@]32OO4`, the Potency is 0.0398 µM (active).
In the case of `CC[C@H]1CN2CCc3cc(OC)c(OC)cc3[C@H]2C[C@@H]1C[C@@H]1NCCc2cc(OC)c(OC)cc21`, the Potency was 0.501 µM (active).
As to `O=C(CCl)Nc1nccs1`, the Potency is 6.31 µM (active).
Turning to `Fc1ccc(C[n+]2c(-c3ccccc3)cc(-c3ccccc3)cc2-c2ccccc2)cc1`, the Potency is 2 µM (active).
As to `C=CCn1c(O)c(N=Nc2c(C)n(C)n(-c3ccccc3)c2=O)c(=O)[nH]c1=S`, the Potency is 6.31 µM (active).
In the case of `C[C@@H]1CC[C@H]2[C@@H](C)C(=O)O[C@@H]3OC4(C)CC[C@@H]1C32OO4` (some centres not stated), the Potency was 0.0398 µM (active).
As for `O=C(NC1CC2CCCC(C1)N2)c1ccccc1` (configuration not stated), the Potency is 5.01 µM (active).
Consider `CC1=CC2/C=C(\C)CCC(O)C(O)/C=C/C(=O)C23C(=O)NC(CC(C)C)C3C1C` (configuration not stated), for which the Potency was 12.6 µM (active).
For the molecule `C[n+]1c(-c2ccccc2)cc(-c2ccc(Cl)cc2)cc1-c1ccccc1`, the Potency was 0.891 µM (active).
As for `CC[n+]1c(-c2ccccc2)c2cc(N)ccc2c2ccc(N)cc21`, the Potency was 0.0282 µM (active).
The value for `Oc1ccc(-[n+]2c(-c3ccccc3)cc(-c3ccccc3)cc2-c2ccccc2)cc1` was 0.0794 µM (active).
With `CC[C@H]1CN2CCc3cc(OC)c(OC)cc3[C@@H]2C[C@@H]1C[C@H]1NCCc2cc(OC)c(OC)cc21`, the Potency is 0.224 µM (active).
Turning to `CC(=O)N1CC(=O)Nc2ccc(Cl)cc2C1c1ccccc1` (configuration not stated), the Potency result was “inactive”.
Regarding `O=C1/C(=C/c2ccccc2)C[C@@]2(O)[C@H]3Cc4ccc(O)c5c4[C@@]2(CCN3CC2CC2)C1O5` (some centres not stated), the Potency is 5.01 µM (active).
With `Cc1ccc(C(C)C)c(OCC(=O)N2CCN(Cc3nc4cc([N+](=O)[O-])ccc4n3C)CC2)c1`, the Potency entry is “inactive”.
